Source: PubChem BioAssay (NCI)
The panel holds about 83,000 compounds, 20% with a hit somewhere; the sample as a whole holds those more often.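 For each line, cells grew in 96-well plates with the test compound present at a single concentration for 48 hours.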 Active and inactive are the calls of the source. The calls were made as follows: active = growth percent below 10; inactive = the rest.

Experiments:
Assay in all cases: NCI-60 one-dose screen, 48 h (100 = growth as untreated, 0 = no growth, -100 = all killed)
Details in all cases: 10 µM unless noted
T-47D breast = system: T-47D breast
BT-549 breast = system: BT-549 breast
MDA-MB-435 melanoma = system: MDA-MB-435 melanoma
SW-620 colon = system: SW-620 colon
MCF7 breast = system: MCF7 breast
HCT-116 colon = system: HCT-116 colon
HCC-2998 colon = system: HCC-2998 colon
KM12 colon = system: KM12 colon

Measured: growth

Cn1c(=O)c2nc(/C=C/c3ccccc3)c(=O)[nH]c2n(C)c1=S
inactive: T-47D breast 104% | BT-549 breast 110% | MDA-MB-435 melanoma 103% | SW-620 colon 98.9% | MCF7 breast 93.9% | HCT-116 colon 105% | HCC-2998 colon 106% | KM12 colon 104%

O=C(CN1CCCCC1)Nc1nc(-c2cc3ccccc3oc2=O)cs1
inactive: T-47D breast 87.7% | BT-549 breast 100% | MDA-MB-435 melanoma 104% | SW-620 colon 99.2% | MCF7 breast 88.7% | HCT-116 colon 101% | HCC-2998 colon 104% | KM12 colon 99.9%

O=S(=O)(NCCNc1nccc(-c2c(-c3ccc(F)c(O)c3)nc3sccn23)n1)c1ccc(O)cc1
inactive: BT-549 breast 55.1% | SW-620 colon 67.1% | MCF7 breast 27.6% | HCT-116 colon 30.4% | HCC-2998 colon 76.5% | KM12 colon 13.9%
active: T-47D breast 6.97% | MDA-MB-435 melanoma 9.31%

O=C(O)c1ccc(-n2cc(/C=N/Nc3ccccc3)c(-c3ccc(F)cc3F)n2)cc1
inactive: T-47D breast 35.4% | BT-549 breast 95.2% | MDA-MB-435 melanoma 45.9% | SW-620 colon 30.1% | MCF7 breast 41.6% | HCT-116 colon 37.7% | HCC-2998 colon 81.1% | KM12 colon 29.3%

COc1ccc(Nc2ncc(Br)c(NCCCNC(=O)c3cccs3)n2)cc1
inactive: T-47D breast 46.2% | BT-549 breast 45.6% | MDA-MB-435 melanoma 59% | SW-620 colon 24.7% | MCF7 breast 42.9% | HCT-116 colon 26.2% | HCC-2998 colon 80.6% | KM12 colon 20.6%

CSc1nc2ncc([N+](=O)[O-])c(=O)n2[nH]1
inactive: T-47D breast 99.8% | BT-549 breast 104% | MDA-MB-435 melanoma 100% | SW-620 colon 101% | MCF7 breast 96.5% | HCT-116 colon 105% | HCC-2998 colon 107% | KM12 colon 103%

COCCOc1cc2ncnc(N3CCN(c4ncc(S(=O)(=O)N5CCCCC5)cn4)CC3)c2cc1OCCOC
inactive: T-47D breast 87% | BT-549 breast 105% | MDA-MB-435 melanoma 105% | SW-620 colon 109% | MCF7 breast 78.7% | HCT-116 colon 100% | HCC-2998 colon 99.3% | KM12 colon 97.6%

COc1ccccc1CNc1c2ccccc2nc2ccccc12
inactive: T-47D breast 46.2% | BT-549 breast 77% | MDA-MB-435 melanoma 42.6% | SW-620 colon 22.1% | MCF7 breast 16.8% | HCT-116 colon 12.7% | HCC-2998 colon 38.8% | KM12 colon 32.9%

COc1c(B(O)O)cccc1-c1nc2c(F)cc3[nH]ncc3c2c2c1CCCC2
active: T-47D breast 8.61% | BT-549 breast -46.1% | MDA-MB-435 melanoma 8.04% | SW-620 colon 1.12% | MCF7 breast -3.83% | HCT-116 colon 2.84% | HCC-2998 colon 1.17% | KM12 colon -12.1%

c1ccc([P+](c2ccccc2)(c2ccccc2)c2ccc3c4ccc([P+](c5ccccc5)(c5ccccc5)c5ccccc5)c5cccc(c6cccc2c63)c54)cc1
inactive: T-47D breast 23.6% | SW-620 colon 10% | MCF7 breast 16.1% | HCC-2998 colon 17.9%
active: BT-549 breast -1.26% | MDA-MB-435 melanoma 3.29% | HCT-116 colon 8.67% | KM12 colon -9.19%

CCOC(=O)n1ccn(C)c1=S
active: T-47D breast -28.3%
inactive: BT-549 breast 98.7% | MDA-MB-435 melanoma 102% | SW-620 colon 111% | MCF7 breast 102% | HCT-116 colon 94.4% | HCC-2998 colon 106% | KM12 colon 101%

NS(=O)(=O)c1ccccc1NC(=O)Nc1nc2ccccc2s1
inactive: T-47D breast 87.3% | BT-549 breast 98.2% | MDA-MB-435 melanoma 103% | SW-620 colon 101% | MCF7 breast 82.4% | HCT-116 colon 98.8% | HCC-2998 colon 95.8% | KM12 colon 104%

CC1CCc2c(C(=O)Nc3ncc(Cc4cccc([N+](=O)[O-])c4)s3)csc2C1 (stereo not given)
active: MDA-MB-435 melanoma -42%
inactive: T-47D breast 27.8% | BT-549 breast 46.6% | SW-620 colon 23.3% | MCF7 breast 17.1% | HCT-116 colon 19% | HCC-2998 colon 41.2% | KM12 colon 18.2%

OCCn1cc(-c2nc(-c3c[nH]c4ncccc34)cs2)c2ccccc21
inactive: T-47D breast 37.3% | BT-549 breast 76% | MDA-MB-435 melanoma 52.1% | SW-620 colon 91.5% | MCF7 breast 32.9% | HCT-116 colon 85.2% | HCC-2998 colon 52% | KM12 colon 48%

O=C(O)c1cn(C2CC2)c2cc(N3CCN(Cc4ccc5ccccc5c4O)CC3)c(F)cc2c1=O
inactive: T-47D breast 30.9% | MDA-MB-435 melanoma 33.6% | SW-620 colon 36.1% | MCF7 breast 17% | HCT-116 colon 14.5% | HCC-2998 colon 41.9% | KM12 colon 42.4%
active: BT-549 breast -59.1%
